# High-throughput results as filed in PubChem BioAssay.
# Luciferase inh = qHTS Assay for Inhibitors of Firefly Luciferase; Luciferin 4-monooxygenase (Photinus pyralis), P08659; purified firefly luciferase, luminescence, 8 min; Potency, µM (series often up to 57.1 µM), without a hit: at the highest dose activity change, negative = inhibition, most hits filed as inhibitors; 72,000 compounds, 2.2% hits; AID 411, 2009; further: nearly all actives have a fitted effect of over 40% in size
# Target sequence (P08659 whole entry, looked up): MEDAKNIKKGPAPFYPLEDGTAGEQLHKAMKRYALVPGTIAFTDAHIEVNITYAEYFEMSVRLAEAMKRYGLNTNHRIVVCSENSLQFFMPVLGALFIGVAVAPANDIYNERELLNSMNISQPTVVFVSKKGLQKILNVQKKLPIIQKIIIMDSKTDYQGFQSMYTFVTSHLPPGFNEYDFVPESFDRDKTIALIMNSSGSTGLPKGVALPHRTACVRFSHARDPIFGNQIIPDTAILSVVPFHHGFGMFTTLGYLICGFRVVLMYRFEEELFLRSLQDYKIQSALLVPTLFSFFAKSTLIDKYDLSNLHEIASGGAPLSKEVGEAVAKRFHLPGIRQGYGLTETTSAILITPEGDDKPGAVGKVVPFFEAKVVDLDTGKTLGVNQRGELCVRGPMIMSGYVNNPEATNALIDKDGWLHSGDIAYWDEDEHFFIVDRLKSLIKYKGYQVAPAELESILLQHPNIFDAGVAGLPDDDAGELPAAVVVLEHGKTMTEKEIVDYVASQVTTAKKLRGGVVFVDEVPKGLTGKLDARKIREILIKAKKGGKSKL
#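 Luminescence read-out after 8 min at room temperature; enzyme reaction used luciferin plus 10 uM ATP (linear range) in imidazole buffer pH 7.2 with KCl, MgCl2, Tween 20 and BSA. Each sample was run as a titration.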
# p53ts 32C kill = qHTS Screen for Compounds that Selectively Target Cancer Cells with p53 Mutations: Cytotoxicity of p53ts Cells at the Permissive Temperature; H1299-p53A138V at 32C, ATP luminescence viability, 24 h; Potency, µM (highest dose often 46.1 µM), for the others: top-dose activity change, negative = cytotoxicity, actives largely listed as cytotoxic; 130,000 compounds, 0.93% hits; AID 924, 2007;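 further: 0% = DMSO and -100% = full killing by reference compound; nearly all actives have a fitted effect of over 55% in size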
#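 ATP-content luminescence (ATPlite) read-out after 24 h compound exposure at 32C in H1299-p53A138V cells (600/well). Tested up to 46 uM. Normalized to DMSO (0%) and 100 uM tamoxifen (100% killing); Hill-fit AC50.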
# p53ts 39C kill = qHTS Screen for Compounds that Selectively Target Cancer Cells with p53 Mutations: Cytotoxicity of p53ts Cells at the Nonpermissive Temperature | Potency, µM (doses to about 46.1 µM), for inactives: at the highest dose activity change, negative = cell killing, hits mostly cytotoxic | H1299-p53A138V viability at 39C, ATP luminescence, 24 h | 130,000 compounds, 1.5% hits | AID 902, 2007; further: nearly all actives have a fitted effect of over 55% in size
# * hit, by the source's call; ? = inconclusive; · = no result shown; [ ] = dose if it differs, or a comment. In the library only some 2.6% were active in any assay of this set; here they are far more common. The call rests on the fitted dose curve; in most records, active means well fitted curve in the direction sought with a large enough effect; inconclusive means small, poorly fitted or top-dose-only effect, or another doubt; inactive means no such curve, though single readings can be large; an effect the other way counts as inactive or inconclusive. Unless noted, on the % scale 0 is the no-effect control and ±100 the full control effect; potency means the concentration at half of the fitted maximal effect.
SMILES,Luciferase inh,p53ts 32C kill,p53ts 39C kill
Brc1ccc(-c2nc(-c3ccccn3)no2)o1,3.16µM*,7.94µM*,6.31µM*
O=C(N/N=C\c1ccccc1O)c1ccccc1O,1.5%,1.26µM*,2µM*
O=C(N/N=C/c1ccccc1O)c1cc(-c2ccccc2)n[nH]1,·,-28.2%,15.8µM*
COc1ccc2c(=O)c(-c3ccccc3)coc2c1,·,?,5.01µM*
CC(C(=O)O)c1ccc(N2Cc3ccccc3C2=O)cc1 (centres undefined),·,10µM*,10µM*
CC(C)Nc1ccc(-c2nc(-c3ccccn3)no2)cc1[N+](=O)[O-],·,-9.2%,-2.8%
CCn1c(/C(C#N)=C/c2ccccc2Cl)nc2ccccc21,·,-21.0%,?
COc1ccc(N/C=C(\C#N)c2nc3ccccc3n2C)c(OC)c1,3.98µM*,·,·
CCCCN(C)S(=O)(=O)c1ccc(C(=O)Nc2sc3c(c2C(=O)OCC)CCN(C(C)C)C3)cc1,·,6.0%,-27.0%
COC(=O)C1=C(C)N(Cc2ccccc2)C2=C3C(=O)CCCC3[C@@](O)(C(=O)OC)C(=O)N2C1c1ccccc1 (some centres undefined),·,-2.8%[9.22 µM],7.7%[9.22 µM]
CCOc1ccc(CNCc2c(C(=O)O)n(Cc3ccc(OC)cc3)c3ccccc23)cc1,·,-17.2%,-14.5%
CCCc1cc(C(=O)Nc2ccc(C)cc2)no1,?,-12.4%,-5.1%
CC(C)c1ccc2oc(-c3ccc(NC(=O)c4cccc(Br)c4)cc3)nc2c1,·,-0.5%,-13.8%
Cc1ccc(C)c(-n2nnnc2Sc2nnnn2-c2ccccc2)c1,2.0%,-14.0%,10µM*
CN1CCN([C@@H]2Cc3ccccc3Sc3ccc(Cl)cc32)CC1,0.4%,20µM*,15.8µM*
COc1cc(/C=N/NC(=O)c2cc(-c3ccccc3)n[nH]2)ccc1O,·,-8.0%,-10.1%
COc1cc(OC)cc(C(=O)Nc2cc(-c3nc4ccccc4[nH]3)ccc2C)c1,·,-9.6%,-7.1%
CC(C)c1ccc(NC(=O)c2csnn2)cc1,5.01µM*,12.6µM*,15.8µM*
Cn1c(=O)c2c(nc(CN3CCOCC3)n2CCN2CCOCC2)n(C)c1=O,-0.3%,-1.9%,-10.5%
CCN(C(=O)CSc1nc2ccccc2c2nc(CCn3c(C)nc4ccccc43)nn12)c1cccc(C)c1,·,8.4%,-14.6%
CCOC(=O)c1[nH]c(C)c(CCC(=O)Nc2ccccc2OCC)c1C,·,4.4%,-8.6%
CCc1c(-c2ccccc2)nc2nc(C)c(C)nn12,-12.3%,-13.1%,-11.3%
NS(=O)(=O)c1ccc(NC(=O)c2csnn2)cc1,·,-3.0%,13.9%
Cc1cc(C)cc(C(=O)Nc2nnc(SCC(=O)N3CCCc4ccccc43)s2)c1,·,·,20.5%
CC1=C(C(=O)NCc2cccc(Cl)c2)C2(CCCCCC2)OC1=O,·,-0.9%,·
SMILES,Luciferase inh,p53ts 32C kill,p53ts 39C kill
CCc1ccc2oc(-c3cc(NC(=O)C(C)C)cc(C)c3O)nc2c1,·,-5.8%,10.6%
COc1ccc(OC)c(-n2cnc3cc(C(=O)NCCc4ccccc4)ccc32)c1,·,0.4%,9.7%
Cc1ccc(NC(=O)c2c(NC(=O)c3ccccc3Cl)sc3c2CCC3)cc1,·,-0.9%,0.5%
O=C(c1ccc2nc(N3CCOCC3)sc2c1)N1CCCC1,-0.4%,-0.6%,4.9%
Cn1cc(S(=O)(=O)N2CCCCCC2)cc1C(=O)N1CCN(c2cccc(Cl)c2)CC1,·,0.8%,-18.0%
CCCCNc1c(CN)cnc2cc(Cl)ccc12,1.4%[11.4 µM],·,·
CC(C)[C@@H]1NC(=O)[C@H](CCCCN)NC(=O)[C@H](Cc2c[nH]c3ccccc23)NC(=O)[C@H](Cc2ccc(O)cc2)NC(=O)[C@H](C)N(C)C(=O)[C@H](Cc2ccccc2)NC1=O,0.0%,22.7%,10.8%
COC(=O)C/C=C\[C@@H](C)[C@@H](CO)NS(=O)(=O)c1ccc(C)cc1,1.3%[11.4 µM],10.4%[9.22 µM],-1.0%[9.22 µM]
CC1(C)C(=O)C2C[C@]3(O)C4=CC(=O)OC(c5ccoc5)[C@]4(C)CCC3[C@](C)(C2=O)C1CC(=O)O (some centres undefined),·,-2.6%,-5.0%
COc1cccc(-c2cc(NCc3cccs3)ncn2)c1,-17.1%[2.29 µM],25.1µM*,?
NC(=O)C1CCN(C(=O)c2ccc(NC(=O)c3nsc4ccccc34)cc2)CC1,·,2µM*,2.51µM*
CCOC(=O)c1cccc(NC(=O)c2ccc3c(Cl)c4c(nc3c2)CCC4)c1,·,?,0.794µM*
CCCCn1c(CN2CCOCC2)nc2c1c(=O)n(C)c(=O)n2C,1.8%,?,3.98µM*
CN(C(=O)c1nn(C)c2c1COc1ccccc1-2)c1cccc(C(F)(F)F)c1,·,-2.5%,25.2%
Cc1ccc2[nH]c3c(NCCN4CCOCC4)ncnc3c2c1,-2.8%[25.5 µM],·,·
Cc1cccc(OC(=O)c2cc(-c3ccc4c(c3)OCCO4)on2)c1,·,20µM*,20µM*
